The nature of test [1]: yeast TOR pathway RPL19A-GFP modulators, primary screen, cell-based, S. cerevisiae, multiplex flow cytometry (AID 1862; in the data active = percent of DMSO control GFP below about 86%;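 also: lower values mimic rapamycin by blocking the RPL19A rise seen in DMSO cells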). To be noted: S. cerevisiae RPL19A-GFP strain, flow cytometry fluorescence, 3 h; at 10 µM; stronger effect = lower value. (In flow cytometry, cells or beads pass a laser one at a time.)
Test [2] can be described thus: modulators of MEP2-GFP levels in yeast, primary screen, S. cerevisiae, multiplex flow cytometry (AID 1867;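 active = GFP response, as percent of the DMSO control, above the screen-wide mean plus 3 SD, about 139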;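 also: median GFP channel fluorescence of barcode-gated MEP2-GFP cells measured by flow cytometry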). To be noted: S. cerevisiae MEP2-GFP strain, 3 h, at 10 µM, stronger effect = higher value, 100% means same as DMSO wells.
Test [3] can be described thus: modulators of CIT2-GFP expression in yeast, primary screen, S. cerevisiae, GFP fusion, multiplex flow cytometry (AID 1870;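 active = percent response above a set limit, the screen-wide mean plus 3 SD, cut at about 130% in these data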;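 also: barcoded CIT2-GFP strain pooled with four other GFP strains with rapamycin as positive control; median GFP fluorescence per well over plate mean of DMSO wells so 100% = DMSO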). The note with it: 3 h, at 10 µM, stronger effect = higher value.
Test [4] in a line: modulators of LAP4-GFP expression in yeast, primary screen, S. cerevisiae, multiplex flow cytometry (AID 1873;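 active = GFP signal, as percent of the solvent control, above the screen mean plus 3 SD, about 149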). To be noted: 3 h, at 10 µM, stronger effect = higher value.
The nature of test [5]: modulators of AGP1-GFP expression in yeast TOR pathway, primary screen, cell-based, multiplex flow cytometry, S. cerevisiae (AID 1887;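 active = GFP signal above the screen-wide mean plus 3 SD, that is over about 124.5% of the solvent control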;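 also: AGP1-GFP fusion strain of S. cerevisiae within a five-strain barcoded multiplex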). The note with it: 3 h, at 10 µM, stronger effect = higher value.
Test [6] in a line: inhibitors of CD8+ T cell-vesicle binding, pilot screen, LFA-1/ICAM-1 modulator project, MLPCN validation set, flow cytometry (AID 2523;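 active = response below a set limit, under 55% cells CD8-positive and vesicle-bound, and CD8 cells' 90th-percentile brightness under 279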;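 as to vesicle binding response: mean PE anti-B7-1 fluorescence of CD8+ cells relative to row control; 100% = QL9-loaded vesicles with DMSO vehicle in the same plate row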). The note with it: 2C mouse CD8+ T cells, at 7 µM, stronger effect = lower value; double positive events: measured here: CD8+/vesicle+ event percentage.
The target of test [7] is Integrin beta-1 (Homo sapiens) + Integrin alpha-4 (Homo sapiens) (UniProt P13612+P05556). Put plainly: inhibition of HUTS-21 binding to VLA-4, pilot screen, VLA-4 allosteric modulator project, U937 cells, HUTS-21 mAb, flow cytometry, validation set (AID 2674;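 active = inhibition above 50%, about 3 SD of the validation set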;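 also: antibody binding induced by the VLA-4 ligand LDV present at three times its Kd; 0% = LDV ligand with antibody and no compound and 100% = antibody without LDV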). To be noted: HUTS-21 LIBS mAb binding, at 6.7 µM, stronger effect = higher value, binding induced by LDV ligand.
A short description of test [8]: superoxide lowering in aged yeast cells, pilot screen, validation compound set (AID 2706;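 active = superoxide response below 65% of plate, a cut near 3 SD across the whole screen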;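 also: yeast exposed to compound for one week at 30 degrees C before staining; 100% = mean of all compound wells on the same plate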). To be noted: S. cerevisiae aging, superoxide DHE fluorescence; at 10 µM; stronger effect = lower value.
Test [9] deals with Beta-adrenergic receptor kinase 1 (Homo sapiens) (UniProt P25098). Kind of test: GRK2 binders displacing RNA aptamer, biochemical, validation, human GRK2, bead flow cytometry (AID 488806;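 active = aptamer binding inhibition above 30%, about 3 SD of noise from non-fluorescent compounds; inactive = inhibition at or below 30%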). To be noted: bead-bound GRK2, FAM-aptamer displacement, at 10 µM, stronger effect = higher value.
The target in test [10] is Beta-2 adrenergic receptor (Homo sapiens) (UniProt P07550). Kind of test: beta2AR agonists driving receptor internalization, pilot screen, cell-based, FAP fluorogen, flow cytometry, validation set (AID 504459;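 active = percent response above 42, roughly 3 SD of non-fluorescent test compounds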;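 also: agonist-driven loss of surface beta2AR via internalization measured by FAP dye flow cytometry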). To be noted: Am2.2-beta2AR cells, FAP surface receptor flow cytometry; at 10 µM; stronger effect = higher value.
Test [11] deals with AP-2 complex subunit beta (Homo sapiens) (UniProt P63010). Kind of test: inhibitors of arrestin peptide binding to AP2, pilot screen, biochemical, validation set, GST-AP2 beads, flow cytometry (AID 504541;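 active = inhibition above 54%, about 3 SD of non-fluorescent compounds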;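 also: AP2 carries R879A mutation and is captured from E. coli lysate; bead-bound FITC arrestin peptide fluorescence measuring arrestin peptide binding to AP2; 0% = DMSO wells and 100% = excess unlabeled arrestin peptide control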). The note with it: FITC arrestin peptide, at 10 µM, stronger effect = higher value, AP2 beta2 appendage fragment, R879A mutant.
A short description of test [12]: yeast V-ATPase proton transport modulators, S. cerevisiae, pHLuorin, HTS validation (AID 504600; in the data active = response above about 15%;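 also: plate controls were DMSO for no effect and reference compound for full effect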). The note with it: S. cerevisiae pHLuorin cytosolic pH, at 10 µM, stronger effect = higher value.
Test [13] has as its system anti-desmoglein-3 scFv antibody binding to human DSG3. Put plainly: inhibitors of anti-DSG3 scFv binding to DSG3, pilot screen, biochemical, validation compound set, bead-based, flow cytometry (AID 588368).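 Also: signal is the median channel fluorescence of bead-bound GFP antibody.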 The note with it: Protein G beads, DSG3-Fc, scFv-GFP binding, at 10 µM, stronger effect = lower value.
Test [14] in a line: inhibitors of fungal efflux pumps CDR1, CDR2, MDR1, pilot screen, validation compound set, multiplex, phenotypic (AID 588506;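 active = efflux inhibition above 0.42, the validation set average plus 4 SD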;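 also: Nile Red retained in cells so higher fluorescence means more efflux inhibition; 0 = negative control wells and 1 = enniatin B 25 µM full block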). The note with it: S. cerevisiae pump-expressing triplex, Nile Red efflux flow cytometry; at 10 µM; stronger effect = higher value; the pumps come from Candida albicans.
The target in test [15] is ATP-binding cassette sub-family B member 6 (Homo sapiens) (UniProt Q9NP58). Kind of test: ABCB6 transporter inhibitors, pilot screen, K562-ABCB6 cells, flow cytometry, validation set (AID 588550;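 active = inhibition above the screen-wide mean plus 3 SD, about 51%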;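 also: 0% = DMSO wells and 100% = benzethonium chloride 70 µM positive control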). The note with it: K562-ABCB6 porphyrin accumulation, 1 h, at 10 µM, stronger effect = higher value.
A short description of test [16]: promoters of myeloid differentiation in arrested cells, primary screen, cell-based, GFP/MAC1 double positive, flow cytometry, validation set (AID 588685;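 active = differentiation response of at least 50%, scaled between solvent and reference control, from cells with both markers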;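 also: compound exposure lasts four days before antibody staining and flow analysis; 0% = DMSO wells and 100% = 5 µM fulvestrant positive control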). To be noted: ER-HoxA9 marrow cells, stronger effect = higher value, normalized: vehicle 0, fulvestrant 100.

Results on 4 compounds are retold here after PubChem BioAssay.

Results filed as inconclusive are left out. The source made the active and inactive calls.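 The calls were made as follows, unless noted: active = binding below the plate cutoff, the plate median minus 3 SD, with a reading above zero; inconclusive = below the plate cutoff but reading exactly zero; inactive = the rest.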

Chain of Beta-2 adrenergic receptor (Homo sapiens) (P07550 whole entry, looked up): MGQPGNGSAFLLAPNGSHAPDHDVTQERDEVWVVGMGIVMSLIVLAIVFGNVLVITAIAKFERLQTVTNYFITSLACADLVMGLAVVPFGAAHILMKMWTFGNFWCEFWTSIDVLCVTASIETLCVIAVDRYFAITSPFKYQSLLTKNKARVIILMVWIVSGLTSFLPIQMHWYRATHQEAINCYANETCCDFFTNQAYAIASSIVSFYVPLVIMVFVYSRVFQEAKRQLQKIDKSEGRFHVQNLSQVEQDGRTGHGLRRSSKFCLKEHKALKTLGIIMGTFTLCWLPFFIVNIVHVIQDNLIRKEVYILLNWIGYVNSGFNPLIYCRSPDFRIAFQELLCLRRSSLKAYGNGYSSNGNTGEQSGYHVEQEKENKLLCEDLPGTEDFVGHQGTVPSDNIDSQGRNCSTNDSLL
Chain of AP-2 complex subunit beta (Homo sapiens) (P63010 whole entry, looked up, the tested form may be a part, one chain of several): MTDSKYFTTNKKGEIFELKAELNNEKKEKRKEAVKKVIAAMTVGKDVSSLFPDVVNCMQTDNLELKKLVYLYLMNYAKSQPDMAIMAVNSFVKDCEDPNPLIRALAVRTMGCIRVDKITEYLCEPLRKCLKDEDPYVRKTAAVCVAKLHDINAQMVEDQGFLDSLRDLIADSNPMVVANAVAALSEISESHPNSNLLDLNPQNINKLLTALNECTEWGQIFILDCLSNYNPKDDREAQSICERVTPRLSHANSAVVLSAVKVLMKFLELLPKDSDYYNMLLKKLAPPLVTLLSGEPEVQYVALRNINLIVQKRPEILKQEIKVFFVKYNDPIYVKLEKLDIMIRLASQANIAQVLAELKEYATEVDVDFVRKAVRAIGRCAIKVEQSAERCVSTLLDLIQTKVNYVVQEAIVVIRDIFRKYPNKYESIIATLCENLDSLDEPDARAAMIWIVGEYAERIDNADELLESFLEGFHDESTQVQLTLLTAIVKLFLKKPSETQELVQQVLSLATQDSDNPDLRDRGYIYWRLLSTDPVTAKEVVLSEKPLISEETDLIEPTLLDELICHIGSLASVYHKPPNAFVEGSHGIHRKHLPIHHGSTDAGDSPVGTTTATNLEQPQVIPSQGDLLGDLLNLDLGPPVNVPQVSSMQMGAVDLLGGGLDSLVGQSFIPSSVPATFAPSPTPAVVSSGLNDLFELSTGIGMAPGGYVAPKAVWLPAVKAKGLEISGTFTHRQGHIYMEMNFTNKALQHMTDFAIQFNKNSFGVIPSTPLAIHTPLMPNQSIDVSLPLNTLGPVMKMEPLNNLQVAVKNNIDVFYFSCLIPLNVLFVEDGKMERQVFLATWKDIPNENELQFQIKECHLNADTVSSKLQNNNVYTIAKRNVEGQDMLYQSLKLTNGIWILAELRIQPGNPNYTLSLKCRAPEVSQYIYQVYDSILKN
Chain of ATP-binding cassette sub-family B member 6 (Homo sapiens) (Q9NP58 whole entry, looked up): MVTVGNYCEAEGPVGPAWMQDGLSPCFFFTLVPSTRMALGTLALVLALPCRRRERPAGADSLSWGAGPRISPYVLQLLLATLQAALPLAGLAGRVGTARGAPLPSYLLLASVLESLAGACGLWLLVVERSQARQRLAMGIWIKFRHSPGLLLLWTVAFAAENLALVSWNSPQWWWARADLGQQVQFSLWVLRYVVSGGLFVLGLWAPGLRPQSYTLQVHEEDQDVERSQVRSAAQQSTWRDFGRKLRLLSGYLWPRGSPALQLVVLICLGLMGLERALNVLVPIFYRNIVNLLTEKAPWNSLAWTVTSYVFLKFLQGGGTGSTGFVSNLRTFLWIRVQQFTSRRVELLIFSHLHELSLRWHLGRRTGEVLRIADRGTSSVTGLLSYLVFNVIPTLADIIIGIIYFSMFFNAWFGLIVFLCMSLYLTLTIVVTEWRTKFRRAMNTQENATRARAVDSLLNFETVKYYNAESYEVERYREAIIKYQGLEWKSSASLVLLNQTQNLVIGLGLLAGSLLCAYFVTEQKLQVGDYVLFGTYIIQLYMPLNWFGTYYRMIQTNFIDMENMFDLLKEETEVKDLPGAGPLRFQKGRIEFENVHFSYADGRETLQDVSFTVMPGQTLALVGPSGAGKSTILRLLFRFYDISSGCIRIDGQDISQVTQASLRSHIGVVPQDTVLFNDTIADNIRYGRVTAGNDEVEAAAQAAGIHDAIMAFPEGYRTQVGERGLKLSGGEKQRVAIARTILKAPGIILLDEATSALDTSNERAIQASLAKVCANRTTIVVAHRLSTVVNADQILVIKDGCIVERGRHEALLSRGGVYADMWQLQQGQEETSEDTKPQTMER
Chain of Beta-adrenergic receptor kinase 1 (Homo sapiens) (P25098 whole entry, looked up): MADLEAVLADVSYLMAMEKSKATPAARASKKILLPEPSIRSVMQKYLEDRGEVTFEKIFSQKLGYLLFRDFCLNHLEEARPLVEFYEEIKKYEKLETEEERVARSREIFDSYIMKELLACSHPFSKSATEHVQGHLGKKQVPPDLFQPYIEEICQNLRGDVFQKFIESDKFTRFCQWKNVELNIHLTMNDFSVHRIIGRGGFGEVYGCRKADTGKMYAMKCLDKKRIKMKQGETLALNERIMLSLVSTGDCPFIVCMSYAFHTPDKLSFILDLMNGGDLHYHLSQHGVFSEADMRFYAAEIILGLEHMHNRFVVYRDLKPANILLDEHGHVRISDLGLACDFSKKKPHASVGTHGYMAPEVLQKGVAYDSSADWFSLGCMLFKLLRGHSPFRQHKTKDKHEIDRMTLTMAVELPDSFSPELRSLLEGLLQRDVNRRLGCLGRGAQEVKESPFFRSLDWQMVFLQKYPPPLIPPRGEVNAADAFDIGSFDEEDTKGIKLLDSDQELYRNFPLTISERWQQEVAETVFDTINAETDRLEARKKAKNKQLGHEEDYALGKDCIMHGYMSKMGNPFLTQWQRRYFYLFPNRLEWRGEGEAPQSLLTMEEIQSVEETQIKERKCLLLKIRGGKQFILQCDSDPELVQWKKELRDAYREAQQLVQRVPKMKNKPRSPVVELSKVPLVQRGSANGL
Chain of Integrin beta-1 (Homo sapiens) + Integrin alpha-4 (Homo sapiens) (P05556 whole entry, looked up): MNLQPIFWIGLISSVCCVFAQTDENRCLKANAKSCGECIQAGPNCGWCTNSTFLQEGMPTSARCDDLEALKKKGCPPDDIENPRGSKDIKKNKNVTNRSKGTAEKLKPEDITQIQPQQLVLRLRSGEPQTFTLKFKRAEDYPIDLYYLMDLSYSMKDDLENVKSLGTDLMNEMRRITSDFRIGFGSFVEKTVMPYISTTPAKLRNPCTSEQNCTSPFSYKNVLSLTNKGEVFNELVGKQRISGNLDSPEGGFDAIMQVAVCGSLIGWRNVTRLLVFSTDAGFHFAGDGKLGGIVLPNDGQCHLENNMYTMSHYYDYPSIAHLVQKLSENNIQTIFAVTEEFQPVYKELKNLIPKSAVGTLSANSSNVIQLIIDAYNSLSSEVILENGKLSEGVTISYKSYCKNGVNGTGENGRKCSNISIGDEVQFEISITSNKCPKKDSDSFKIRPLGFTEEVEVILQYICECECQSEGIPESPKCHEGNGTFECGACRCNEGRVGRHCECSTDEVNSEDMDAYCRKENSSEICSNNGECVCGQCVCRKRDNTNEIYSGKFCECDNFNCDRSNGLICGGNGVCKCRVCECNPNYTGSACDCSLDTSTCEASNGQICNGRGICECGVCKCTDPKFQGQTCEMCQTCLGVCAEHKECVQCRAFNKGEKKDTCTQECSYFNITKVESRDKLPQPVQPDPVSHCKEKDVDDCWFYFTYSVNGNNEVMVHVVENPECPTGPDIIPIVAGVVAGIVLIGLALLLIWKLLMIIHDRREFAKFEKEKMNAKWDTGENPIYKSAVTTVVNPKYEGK
Chain of Integrin beta-1 (Homo sapiens) + Integrin alpha-4 (Homo sapiens) (P13612 whole entry, looked up): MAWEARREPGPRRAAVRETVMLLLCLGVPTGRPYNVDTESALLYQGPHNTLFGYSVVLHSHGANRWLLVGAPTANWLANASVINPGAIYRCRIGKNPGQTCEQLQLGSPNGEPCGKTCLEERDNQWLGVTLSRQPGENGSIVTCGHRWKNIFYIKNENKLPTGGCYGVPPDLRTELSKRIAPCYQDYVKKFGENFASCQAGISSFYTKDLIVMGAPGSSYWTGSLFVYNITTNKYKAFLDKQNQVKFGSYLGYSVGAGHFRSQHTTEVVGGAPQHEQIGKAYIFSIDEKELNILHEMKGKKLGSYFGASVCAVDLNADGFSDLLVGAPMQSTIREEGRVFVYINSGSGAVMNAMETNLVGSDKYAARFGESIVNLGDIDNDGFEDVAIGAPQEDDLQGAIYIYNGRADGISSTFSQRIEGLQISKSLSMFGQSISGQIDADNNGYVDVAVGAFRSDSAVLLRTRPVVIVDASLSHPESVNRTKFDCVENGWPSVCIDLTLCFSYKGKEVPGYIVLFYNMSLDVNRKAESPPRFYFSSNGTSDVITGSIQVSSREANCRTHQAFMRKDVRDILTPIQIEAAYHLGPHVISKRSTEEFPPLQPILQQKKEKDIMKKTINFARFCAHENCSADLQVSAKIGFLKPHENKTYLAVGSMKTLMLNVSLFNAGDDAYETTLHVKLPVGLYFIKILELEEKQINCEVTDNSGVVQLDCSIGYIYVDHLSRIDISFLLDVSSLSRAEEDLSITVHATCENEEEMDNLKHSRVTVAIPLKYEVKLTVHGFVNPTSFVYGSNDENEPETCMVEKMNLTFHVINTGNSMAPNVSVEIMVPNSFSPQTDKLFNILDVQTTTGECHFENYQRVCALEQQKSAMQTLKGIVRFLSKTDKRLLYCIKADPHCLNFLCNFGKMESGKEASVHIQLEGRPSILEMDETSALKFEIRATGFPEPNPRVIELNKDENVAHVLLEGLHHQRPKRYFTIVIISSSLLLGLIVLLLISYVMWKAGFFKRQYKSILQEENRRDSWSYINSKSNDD

Turning to `CCSC(=O)CCCCCCCCCCCO`, the percent of DMSO control GFP in test [1] is 101% (inactive). Moreover, the GFP response vs DMSO in [2] is 103% (inactive); in test [4], 127% (inactive). In addition, in [3], the percent response of DMSO control was 96.4% (inactive). The GFP response, % of DMSO in test [5] is 106% (inactive). In [6], this compound had a double positive events of 59.6%. Moreover, the vesicle binding response in test [6] is 348% (inactive). Moreover, the inhibition in test [7] is 20.2% (inactive); in [11], 41.3% (inactive); in test [15], -2% (inactive). For the same compound, the superoxide response (% of plate) in test [8] is 78.1% (inactive). For the same compound, the aptamer binding inhibition in test [9] is 0% (inactive). The figures for the response in test [10] and in test [12] were -27.7% (inactive) and 2.69% (inactive), respectively. For the same compound, the binding (% of control) in test [13] is 103% (inactive). The efflux inhibition (fraction of control) in [14] is 0.17 (inactive). In test [16], the differentiation response was -13.9% (inactive).
With `CC(C)(C)C(=O)NC(=S)NNC(=O)c1ccncc1`, in test [1], the percent of DMSO control GFP is 98.2% (inactive). The GFP response vs DMSO in [2] is 104% (inactive); in [4], 127% (inactive). In test [3], the percent response of DMSO control was 101% (inactive). Moreover, in test [5], the GFP response, % of DMSO is 109% (inactive). The double positive events in test [6] turned out to be 57.3%. Besides, the vesicle binding response in [6] is 185% (inactive). Also, the inhibition in [7] is -7.08% (inactive); in [11] it was -3.36% (inactive); in [15], -5% (inactive). Also, the superoxide response (% of plate) in [8] was 88.6% (inactive). Further, the aptamer binding inhibition in test [9] is -5% (inactive). Also, the response is -25% (inactive) in [10] and 2.56% (inactive) in test [12]. Besides, in [13], the binding (% of control) is 105% (inactive). Moreover, the efflux inhibition (fraction of control) in [14] is -0.04 (inactive). In addition, in test [16], the differentiation response is -7.94% (inactive).
As for `Cc1ccc(C2CC(=O)C(C=NCCN3CCN(C(=S)Nc4ccccc4)CC3)=C(O)C2)cc1` (stereo not drawn), the percent of DMSO control GFP in [1] was 103% (inactive). Also, the GFP response vs DMSO is 104% (inactive) in [2] and 110% (inactive) in test [4]. In addition, the percent response of DMSO control in [3] was 91.2% (inactive). Besides, the GFP response, % of DMSO in test [5] was 107% (inactive). In test [6], this compound displayed a double positive events of 60.8%. In [6], the vesicle binding response was 417% (inactive). The inhibition in test [7] is -0.27% (inactive); in test [11] it was -7.49% (inactive); in test [15] it was 3% (inactive). Moreover, the superoxide response (% of plate) in test [8] is 104% (inactive). Also, in test [9], the aptamer binding inhibition is 5% (inactive). Moreover, the response in test [10] was -26.2% (inactive); in [12] it was -3.06% (inactive). Moreover, the binding (% of control) in [13] is 101% (inactive). The efflux inhibition (fraction of control) in test [14] is 0.5 (active). Also, the differentiation response in [16] is -10.9% (inactive).
Consider `Cc1onc(-c2c(Cl)cccc2Cl)c1C(=O)NC1C(=O)N2C1SC(C)(C)C2C(=O)O` (stereo not drawn), for which the percent of DMSO control GFP in test [1] was 99.7% (inactive). The figures for the GFP response vs DMSO in test [2] and in test [4] were 103% (inactive) and 117% (inactive), respectively. Besides, the percent response of DMSO control in test [3] was 100% (inactive). For the same compound, the GFP response, % of DMSO in [5] is 113% (inactive). In test [6], this compound gave a double positive events of 59.6%. Further, the vesicle binding response in [6] was 207% (inactive). Also, the inhibition in test [7] was -6.23% (inactive); in test [11] it was 5.02% (inactive); in test [15], 3% (inactive). In test [8], the superoxide response (% of plate) was 83.9% (inactive). The aptamer binding inhibition in test [9] was 0% (inactive). Also, the response in test [10] was -26.4% (inactive); in test [12], -4.49% (inactive). In addition, the binding (% of control) in test [13] was 103% (inactive). Moreover, the efflux inhibition (fraction of control) in test [14] was 0 (inactive). For the same compound, the differentiation response in test [16] is -12.9% (inactive).

The term inhibition denotes the relative decrease from the control value, in per cent.
